In PubChem BioAssay (NCATS):
Inconclusive results are not listed. The source made the active and inactive calls. The call rests on the fitted dose curve; in most records, active means well fitted curve in either direction with a large enough effect (not every such curve was filed as active); inconclusive means small, poorly fitted or top-dose-only effect, or another doubt; inactive means flat fitted curve, though single readings scatter.

Test: AP1 Signaling Pathway (AID 357);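 further: ME-180 reporter cells stimulated with EGF at its EC50 level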
Settings: ME-180 (cervical carcinoma) AP-1-bla reporter, EGF-induced, beta-lactamase ratio, 5 h; at 17.2 µM (top of the series) unless noted
Procedure, shortened: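 Beta-lactamase reporter under AP-1 response element, ME-180 background. Stimulus: EC50 EGF. Compound exposure 5 h, 37 °C. Detection: CCF4, 2.5 h RT, 460/530 nm. Values: AC50 from titration.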
On the % scale 0 is the no-effect control and ±100 the full control effect.

Activity change, negative = inhibition, inactive:
COC(=O)c1sccc1NC(=O)c1c(C)cc(=O)oc1C 9.11%
COc1nnnc2c1sc1nc(N3CCOCC3)c3c(c12)CC(C)(C)OC3 -3.49%
CC1(C)NC(=O)N(CC(O)COc2cc3ccccc3cc2C(=O)N2CCCCC2)C1=O (stereo not drawn) -6.63%
CC(C)OC(=O)c1sc2nc3c(cc2c1N)C(=O)CCC3 -5.75%
Nc1nnc(CSCc2ccc(F)cc2)s1 8.86%
CC(C(=O)N1CCOCC1)N1C(=O)c2ccccc2C1=O (stereo not drawn) 14.2%
CN(C)CCOC(=O)Cc1ccc(Cl)cc1 12%
COc1ccc(Nc2nnc(C)c3ccccc23)cc1C(N)=O -4.55%
c1coc(-c2nc3nc4ccccc4nc3n2-c2ccc3c(c2)OCCO3)c1 -28.6%
O=C(OCCN1CCOCC1)c1ccc(OCCN2CCOCC2)cc1 1.65%
COc1cccc(C=NCCNC(=O)c2nonc2N)c1O 0.441%
C=CCNc1nc(C)nc(OC)n1 8.25%
CCC(NC(=O)NC1=NCCS1)(C(F)(F)F)C(F)(F)F 8.03%
Cc1ccc(N(CC(O)CN2CCCC2)S(=O)(=O)c2ccc(C)cc2)cc1 (stereo not drawn) 0.0608%
CCOC(=O)CSc1nc(C)c(C(C)=O)cc1C#N 8.73%
O=C1CC(c2ccco2)CC(O)=C1C=NCCN1CCN(C2CC(=O)N(c3ccccc3)C2=O)CC1 (stereo not drawn) -3.13%
CCOCc1nc(N)[nH]c(=O)c1Cc1ccc(OC(C)C)cc1 1.48%
Cn1c[n+](C)cc1/C=N/O 6.85%
CCCc1nc2n[nH]c(N)c2c2c1COC(C)(C)C2 2.75%
COc1ccc(OC)c(C2/C(=C(\O)c3ccc(OC)c(Cl)c3)C(=O)C(=O)N2CCN(C)C)c1 (stereo not drawn) 10.2%
Cc1cn2c(-c3ccncc3)nnc2s1 -4.06%
CCCOc1ccc(/C(O)=C2/C(=O)C(=O)N(CCN3CCOCC3)C2c2ccccc2)cc1 (stereo not drawn) -16.7%
CN=C1c2c(-c3ccccc3)c3cc(OC)ccc3n2CCN1C 24.6%
N#CCCSc1nc(N2CCOCC2)c2c(c1C#N)CCCC2 -2.29%
COc1ccc(/C(O)=C2/C(=O)C(=O)N(CCN3CCOCC3)C2c2ccccn2)cc1OC (stereo not drawn) 3.25%
COCCNC(=O)C(C#N)c1nc2ccccc2nc1N1CCN(Cc2ccc3c(c2)OCO3)CC1 (stereo not drawn) -20.2%
N#C/C(C(=O)N1CCCCC1)=C1\Nc2ccccc2S1 -15%
C=CCOc1ccc(C2/C(=C(\O)c3ccc(F)cc3)C(=O)C(=O)N2CCCN(C)C)cc1 (stereo not drawn) 4.74%
Cc1nn(C)cc1CNC(=O)c1ccc(Br)o1 5.3%
CC1(C)CC(=O)C(CCCN2C(=O)c3ccccc3C2=O)C(=O)C1 8.1%
Cc1cc(NC(=O)CSc2nc(-c3cccnc3)ccc2C#N)no1 -14.4%
O=C(c1ccccc1)c1cc(-c2ccccc2)on1 -5.5%
CCCCCOC(=O)Cc1c(C)nc(-c2ccccc2)[nH]c1=O -3.29%
Cc1cccc(NC(=O)c2cc(N3CCOCC3)nc3ccccc23)c1 -7.76%
COc1ccc(/C(O)=C2\C(=O)C(=O)N(CCN3CCOCC3)C2c2ccccc2OC)cc1 (stereo not drawn) -4.72%
CC(=O)NC(=O)Nc1sc(=S)n(C)c1C -0.255%
CCN(CC)S(=O)(=O)c1cccc2c(N(C)C)cccc12 -13.4%
CCN(CC)CCN1C(=O)C(O)=C(C(=O)c2cccs2)C1c1ccccn1 (stereo not drawn) -0.981%
CCOC(=O)C1=C(C(C)=O)C(c2cccnc2)C(C#N)=C(N)O1 (stereo not drawn) 29.3%

Test: NFAT Signaling Pathway (AID 444);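 further: carbachol stimulus at about its EC50 of 1 µM final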
Settings: Jurkat NFAT-bla M1, carbachol, beta-lactamase ratio, 5 h; at 17.2 µM (top of the series) unless noted
Procedure, shortened: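 Read-out: CCF4 FRET ratio (460 nm/530 nm) after 1 h RT dye loading, used for %activity and AC50 from titration series. Cells: Jurkat NFAT-β-lactamase/M1 line, treated with compound plus 1 uM carbachol for 5 h, 37 °C.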

Activity change, negative = inhibition, inactive:
COC(=O)c1sccc1NC(=O)c1c(C)cc(=O)oc1C 8.6%
COc1nnnc2c1sc1nc(N3CCOCC3)c3c(c12)CC(C)(C)OC3 -9.1%
CC1(C)NC(=O)N(CC(O)COc2cc3ccccc3cc2C(=O)N2CCCCC2)C1=O (stereo not drawn) 8.86%
CC(C)OC(=O)c1sc2nc3c(cc2c1N)C(=O)CCC3 7.77%
Nc1nnc(CSCc2ccc(F)cc2)s1 -1.8%
CC(C(=O)N1CCOCC1)N1C(=O)c2ccccc2C1=O (stereo not drawn) -4.66%
CN(C)CCOC(=O)Cc1ccc(Cl)cc1 -7.05%
COc1ccc(Nc2nnc(C)c3ccccc23)cc1C(N)=O 10.7%
c1coc(-c2nc3nc4ccccc4nc3n2-c2ccc3c(c2)OCCO3)c1 21.1%
O=C(OCCN1CCOCC1)c1ccc(OCCN2CCOCC2)cc1 -7.8%
COc1cccc(C=NCCNC(=O)c2nonc2N)c1O -9.52%
C=CCNc1nc(C)nc(OC)n1 13.9%
CCC(NC(=O)NC1=NCCS1)(C(F)(F)F)C(F)(F)F -10%
Cc1ccc(N(CC(O)CN2CCCC2)S(=O)(=O)c2ccc(C)cc2)cc1 (stereo not drawn) -19.4%
CCOC(=O)CSc1nc(C)c(C(C)=O)cc1C#N -3.61%
O=C1CC(c2ccco2)CC(O)=C1C=NCCN1CCN(C2CC(=O)N(c3ccccc3)C2=O)CC1 (stereo not drawn) -22.1%
CCOCc1nc(N)[nH]c(=O)c1Cc1ccc(OC(C)C)cc1 13.9%
Cn1c[n+](C)cc1/C=N/O 4.23%
CCCc1nc2n[nH]c(N)c2c2c1COC(C)(C)C2 -0.018%
COc1ccc(OC)c(C2/C(=C(\O)c3ccc(OC)c(Cl)c3)C(=O)C(=O)N2CCN(C)C)c1 (stereo not drawn) 2.23%
Cc1cn2c(-c3ccncc3)nnc2s1 1.86%
CCCOc1ccc(/C(O)=C2/C(=O)C(=O)N(CCN3CCOCC3)C2c2ccccc2)cc1 (stereo not drawn) 4.9%
CN=C1c2c(-c3ccccc3)c3cc(OC)ccc3n2CCN1C -8.39%
N#CCCSc1nc(N2CCOCC2)c2c(c1C#N)CCCC2 13.2%
COc1ccc(/C(O)=C2/C(=O)C(=O)N(CCN3CCOCC3)C2c2ccccn2)cc1OC (stereo not drawn) -11%
COCCNC(=O)C(C#N)c1nc2ccccc2nc1N1CCN(Cc2ccc3c(c2)OCO3)CC1 (stereo not drawn) -26.8%
N#C/C(C(=O)N1CCCCC1)=C1\Nc2ccccc2S1 11.9%
C=CCOc1ccc(C2/C(=C(\O)c3ccc(F)cc3)C(=O)C(=O)N2CCCN(C)C)cc1 (stereo not drawn) -5.15%
Cc1nn(C)cc1CNC(=O)c1ccc(Br)o1 -0.512%
CC1(C)CC(=O)C(CCCN2C(=O)c3ccccc3C2=O)C(=O)C1 2.72%
Cc1cc(NC(=O)CSc2nc(-c3cccnc3)ccc2C#N)no1 6.09%
O=C(c1ccccc1)c1cc(-c2ccccc2)on1 -10%
CCCCCOC(=O)Cc1c(C)nc(-c2ccccc2)[nH]c1=O 8.16%
Cc1cccc(NC(=O)c2cc(N3CCOCC3)nc3ccccc23)c1 28.7%
COc1ccc(/C(O)=C2\C(=O)C(=O)N(CCN3CCOCC3)C2c2ccccc2OC)cc1 (stereo not drawn) 15.6%
CC(=O)NC(=O)Nc1sc(=S)n(C)c1C 15.7%
CCN(CC)S(=O)(=O)c1cccc2c(N(C)C)cccc12 -17.2%
CCN(CC)CCN1C(=O)C(O)=C(C(=O)c2cccs2)C1c1ccccn1 (stereo not drawn) 9.2%
CCOC(=O)C1=C(C(C)=O)C(c2cccnc2)C(C#N)=C(N)O1 (stereo not drawn) -19%
